We go through eight molecules from PubChem BioAssay (Tox21).

Records with an inconclusive call do not appear. Where a call stands in place of a potency, no number is given. Activity calls are given as the source filed them. Calls come from the whole dose curve; as a rule, active = well fitted curve in the direction sought with a large enough effect in the repeat runs; inconclusive = weak or mixed curves; inactive = no such curve, though single readings can be large; an effect the other way counts as inactive or inconclusive.
Note: nearly all actives have a fitted effect of over 40% in size.

One assay deals with Nuclear receptor subfamily 1 group I member 2 (Homo sapiens) (UniProt O75469). Nature of the assay: CYP3A4 induction through human pregnane X receptor (PXR) by small molecules, qHTS assay (AID 1346984). Conditions: DPX-2 HepG2 PXR, CYP3A4-luciferin luminescence, 24 h; series mostly up to 46.1 µM. Summed up: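 Readings come from a luciferase reporter: DPX-2 cells, which are HepG2 cotransfected with PXR and a CYP3A4-promoter construct, were exposed to test compounds for 24 h at 37C before One-Glo detection.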
(In qHTS, concentration-response curves come from the screen itself.)
Regarding `O=c1[nH]c(=O)n([C@H]2C[C@H](O)[C@@H](CO)O2)cc1Br`, the molecule was classed as inactive.

As to `OCCOCCOCCO`, the molecule was classed as inactive.

For the molecule `CC(=O)OCC(=O)[C@@]12N=C(C)O[C@@H]1C[C@H]1[C@@H]3CCC4=CC(=O)C=C[C@]4(C)[C@H]3[C@@H](O)C[C@@]12C`, the outcome was inactive.

Regarding `OC[C@H]1O[C@@](CO)(O[C@H]2O[C@H](CO)[C@@H](O)[C@H](O)[C@H]2O)[C@@H](O)[C@@H]1O`, the call was inactive.

In the case of `CC(c1cc2ccccc2s1)N(O)C(N)=O` (stereo unspecified), the call was inactive.

As for `CCCCCC(N)=O`, the outcome was inactive.

Take `O=c1[nH]c(=O)n([C@H]2CCCO2)cc1F`: the result was inactive.

As for `C=CCNC(N)=S`, the outcome was inactive.

For a further assay the target is unchanged. The assay is described as follows: Human pregnane X receptor (PXR) activation by small molecules, qHTS assay (AID 1346985). Particulars: DPX-2 HepG2 CYP3A4-luciferase, 24 h; series mostly up to 38.3 µM. An outline of the steps:
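DPX-2 cells (HepG2 co-transfected with a PXR response element and a CYP3A4-promoter luciferase construct) were seeded at 2,000 per well, rested 5 hr at 37C, then exposed to DMSO-dissolved compounds for 24 hr. Activation was read as luciferase luminescence.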
Take `O=c1[nH]c(=O)n([C@H]2C[C@H](O)[C@@H](CO)O2)cc1Br`: the Potency entry was “inactive”.

In the case of `OCCOCCOCCO`, the Potency entry is “inactive”.

Turning to `CC(=O)OCC(=O)[C@@]12N=C(C)O[C@@H]1C[C@H]1[C@@H]3CCC4=CC(=O)C=C[C@]4(C)[C@H]3[C@@H](O)C[C@@]12C`, the Potency result is “inactive”.

On to `OC[C@H]1O[C@@](CO)(O[C@H]2O[C@H](CO)[C@@H](O)[C@H](O)[C@H]2O)[C@@H](O)[C@@H]1O`, for which the Potency result was “inactive”.

`CC(c1cc2ccccc2s1)N(O)C(N)=O` (stereo unspecified): the Potency entry was “inactive”.

Take `CCCCCC(N)=O`: the Potency result was “inactive”.

Regarding `O=c1[nH]c(=O)n([C@H]2CCCO2)cc1F`, the Potency result was “inactive”.

With `C=CCNC(N)=S`, the Potency result was “inactive”.
